Assay results published in publication PMC11006913.
Residue numbers refer to the chain shown, from its start.

Assays:
Assay in all cases: PBM; 200 nM protein, PBS
Conditions in all cases: dsDNA, one strand shown
CRX [1] = biological target: CRX (Homo sapiens, UniProt O43186 26-111)
CRX [2] = biological target: CRX (Homo sapiens, UniProt O43186 26-111, R41L)
HOXB9 [3] = biological target: HOXB9 (Homo sapiens, UniProt P17482 171-250)
HOXB9 [4] = biological target: HOXB9 (Homo sapiens, UniProt P17482 171-250, R186Q)
Sequence of HOXB9 (Homo sapiens, UniProt P17482 171-250, R186Q) (P17482 171-250 R186Q): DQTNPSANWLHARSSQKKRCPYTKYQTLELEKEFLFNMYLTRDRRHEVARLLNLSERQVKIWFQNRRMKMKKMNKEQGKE

VENTX [5] = biological target: T1, VENTX (Homo sapiens, UniProt O95231 78-163, R121Q)
T1 sequence: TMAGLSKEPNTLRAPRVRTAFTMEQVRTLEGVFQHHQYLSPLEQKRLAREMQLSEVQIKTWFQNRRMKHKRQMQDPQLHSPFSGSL

VENTX [6] = biological target: T2, VENTX (Homo sapiens, UniProt O95231 78-163, Y115F)
T2 sequence: T1 sequence with Y38F, Q44R

HOXD13 = HOXD13 (Homo sapiens, UniProt P35453 263-343)
Sequence of HOXD13 (P35453 263-343): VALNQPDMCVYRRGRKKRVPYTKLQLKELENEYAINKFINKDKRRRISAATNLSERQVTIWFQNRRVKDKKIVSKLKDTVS

SIX6 [7] = biological target: T3, SIX6 (Homo sapiens, UniProt O95475 114-200, L167I)
T3 sequence: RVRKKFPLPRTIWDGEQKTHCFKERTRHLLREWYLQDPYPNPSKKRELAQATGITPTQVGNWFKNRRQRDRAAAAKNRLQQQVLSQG

SIX6 [8] = biological target: T4, SIX6 (Homo sapiens, UniProt O95475 114-200, L143V)
T4 sequence: T3 sequence with L30V, I54L

SIX6 [9] = biological target: T5, SIX6 (Homo sapiens, UniProt O95475 114-200, H141N)
T5 sequence: T3 sequence with H28N, I54L

SIX6 [10] = biological target: T6, SIX6 (Homo sapiens, UniProt O95475 114-200, T165P)
T6 sequence: T3 sequence with T52P, I54L

SIX6 [11] = biological target: T7, SIX6 (Homo sapiens, UniProt O95475 114-200, L167M)
T7 sequence: T3 sequence with I54M

SIX6 [12] = biological target: T8, SIX6 (Homo sapiens, UniProt O95475 114-200, L143M)
T8 sequence: T3 sequence with L30M, I54L

SIX6 [13] = biological target: T9, SIX6 (Homo sapiens, UniProt O95475 114-200, L143I)
T9 sequence: T3 sequence with L30I, I54L

SIX6 [14] = biological target: T10, SIX6 (Homo sapiens, UniProt O95475 114-200, T165G)
T10 sequence: T3 sequence with T52G, I54L

SIX6 [15] = biological target: T11, SIX6 (Homo sapiens, UniProt O95475 114-200, T139Q)
T11 sequence: T3 sequence with T26Q, I54L

SIX6 [16] = biological target: T12, SIX6 (Homo sapiens, UniProt O95475 114-200, T165A)
T12 sequence: T3 sequence with T52A, I54L

SIX6 [17] = biological target: T13, SIX6 (Homo sapiens, UniProt O95475 114-200, L167V)
T13 sequence: T3 sequence with I54V

SIX6 [18] = biological target: T14, SIX6 (Homo sapiens, UniProt O95475 114-200)
T14 sequence: T3 sequence with I54L

SIX6 [19] = biological target: T15, SIX6 (Homo sapiens, UniProt O95475 114-200, T165I)
T15 sequence: T3 sequence with T52I, I54L

Sequence of CRX (Homo sapiens, UniProt O43186 26-111, R41L) (O43186 26-111 R41L): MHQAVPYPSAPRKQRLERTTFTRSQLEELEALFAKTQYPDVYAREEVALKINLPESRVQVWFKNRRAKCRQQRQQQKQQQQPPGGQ
Sequence of HOXB9 (Homo sapiens, UniProt P17482 171-250) (P17482 171-250): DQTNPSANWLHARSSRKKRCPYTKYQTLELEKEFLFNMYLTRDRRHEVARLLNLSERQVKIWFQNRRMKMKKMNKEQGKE
Sequence of CRX (Homo sapiens, UniProt O43186 26-111) (O43186 26-111): as the sequence (O43186 26-111 R41L) above, with L16R counted along it

CGAACGCC
binding signal (CRX [1]): 7.92 upbm affinity estimate (log intensity, higher = more binding, comparable within an allelic series) | binding signal (CRX [2]): 8.11 upbm affinity estimate (log intensity, higher = more binding, comparable within an allelic series)

ATTACGTA
binding signal (CRX [1]): 10.5 upbm affinity estimate (log intensity, higher = more binding, comparable within an allelic series) | binding signal (CRX [2]): 10.2 upbm affinity estimate (log intensity, higher = more binding, comparable within an allelic series)

GCCACTTA
binding signal (HOXB9 [3]): 10.1 upbm affinity estimate (log intensity, higher = more binding, comparable within an allelic series) | binding signal (HOXB9 [4]): 10 upbm affinity estimate (log intensity, higher = more binding, comparable within an allelic series)

ACCAGCTG
binding signal (VENTX [5]): 7.92 upbm affinity estimate (log intensity, higher = more binding, comparable within an allelic series) | binding signal (VENTX [6]): 8.14 upbm affinity estimate (log intensity, higher = more binding, comparable within an allelic series)

CGGTCCAA
binding signal (CRX [1]): 8.48 upbm affinity estimate (log intensity, higher = more binding, comparable within an allelic series) | binding signal (CRX [2]): 8.25 upbm affinity estimate (log intensity, higher = more binding, comparable within an allelic series)

CACTTATA
binding signal (HOXB9 [3]): 10.4 upbm affinity estimate (log intensity, higher = more binding, comparable within an allelic series) | binding signal (HOXB9 [4]): 10.2 upbm affinity estimate (log intensity, higher = more binding, comparable within an allelic series)

AATAAGTG
binding signal (HOXD13): 10.6 upbm affinity estimate (log intensity, higher = more binding, comparable within an allelic series)

CGGGCTCC
binding signal (VENTX [5]): 7.54 upbm affinity estimate (log intensity, higher = more binding, comparable within an allelic series) | binding signal (VENTX [6]): 7.32 upbm affinity estimate (log intensity, higher = more binding, comparable within an allelic series) | binding signal (HOXB9 [3]): 7.77 upbm affinity estimate (log intensity, higher = more binding, comparable within an allelic series) | binding signal (HOXB9 [4]): 7.82 upbm affinity estimate (log intensity, higher = more binding, comparable within an allelic series)

CCGGCGCG
binding signal (CRX [1]): 8.33 upbm affinity estimate (log intensity, higher = more binding, comparable within an allelic series) | binding signal (CRX [2]): 8.36 upbm affinity estimate (log intensity, higher = more binding, comparable within an allelic series)

CCCGGCGG
binding signal (SIX6 [7]): 9.11 upbm affinity estimate (log intensity, higher = more binding, comparable within an allelic series) | binding signal (SIX6 [8]): 8.98 upbm affinity estimate (log intensity, higher = more binding, comparable within an allelic series) | binding signal (SIX6 [9]): 9.13 upbm affinity estimate (log intensity, higher = more binding, comparable within an allelic series) | binding signal (SIX6 [10]): 8.96 upbm affinity estimate (log intensity, higher = more binding, comparable within an allelic series) | binding signal (SIX6 [11]): 9 upbm affinity estimate (log intensity, higher = more binding, comparable within an allelic series) | binding signal (SIX6 [12]): 9.17 upbm affinity estimate (log intensity, higher = more binding, comparable within an allelic series) | binding signal (SIX6 [13]): 9 upbm affinity estimate (log intensity, higher = more binding, comparable within an allelic series) | binding signal (SIX6 [14]): 9.14 upbm affinity estimate (log intensity, higher = more binding, comparable within an allelic series) | binding signal (SIX6 [15]): 9.18 upbm affinity estimate (log intensity, higher = more binding, comparable within an allelic series) | binding signal (SIX6 [16]): 9.22 upbm affinity estimate (log intensity, higher = more binding, comparable within an allelic series) | binding signal (SIX6 [17]): 9.07 upbm affinity estimate (log intensity, higher = more binding, comparable within an allelic series) | binding signal (SIX6 [18]): 9.12 upbm affinity estimate (log intensity, higher = more binding, comparable within an allelic series) | binding signal (SIX6 [19]): 9.08 upbm affinity estimate (log intensity, higher = more binding, comparable within an allelic series)

GCACTTAA
binding signal (VENTX [5]): 10.2 upbm affinity estimate (log intensity, higher = more binding, comparable within an allelic series) | binding signal (VENTX [6]): 10.3 upbm affinity estimate (log intensity, higher = more binding, comparable within an allelic series)

CTAATTGC
binding signal (VENTX [5]): 12.3 upbm affinity estimate (log intensity, higher = more binding, comparable within an allelic series) | binding signal (VENTX [6]): 12 upbm affinity estimate (log intensity, higher = more binding, comparable within an allelic series)

CGGACCCG
binding signal (CRX [1]): 8.38 upbm affinity estimate (log intensity, higher = more binding, comparable within an allelic series) | binding signal (CRX [2]): 8.36 upbm affinity estimate (log intensity, higher = more binding, comparable within an allelic series)

AATTAGCT
binding signal (VENTX [5]): 11.7 upbm affinity estimate (log intensity, higher = more binding, comparable within an allelic series) | binding signal (VENTX [6]): 11.4 upbm affinity estimate (log intensity, higher = more binding, comparable within an allelic series)

CGCCCGAG
binding signal (HOXB9 [3]): 8.15 upbm affinity estimate (log intensity, higher = more binding, comparable within an allelic series) | binding signal (HOXB9 [4]): 8.29 upbm affinity estimate (log intensity, higher = more binding, comparable within an allelic series)

CAGCCCGG
binding signal (HOXD13): 9.67 upbm affinity estimate (log intensity, higher = more binding, comparable within an allelic series)

CCCTCCGG
binding signal (SIX6 [7]): 9.04 upbm affinity estimate (log intensity, higher = more binding, comparable within an allelic series) | binding signal (SIX6 [8]): 8.92 upbm affinity estimate (log intensity, higher = more binding, comparable within an allelic series) | binding signal (SIX6 [9]): 9.12 upbm affinity estimate (log intensity, higher = more binding, comparable within an allelic series) | binding signal (SIX6 [10]): 8.9 upbm affinity estimate (log intensity, higher = more binding, comparable within an allelic series) | binding signal (SIX6 [11]): 9.06 upbm affinity estimate (log intensity, higher = more binding, comparable within an allelic series) | binding signal (SIX6 [12]): 8.95 upbm affinity estimate (log intensity, higher = more binding, comparable within an allelic series) | binding signal (SIX6 [13]): 8.91 upbm affinity estimate (log intensity, higher = more binding, comparable within an allelic series) | binding signal (SIX6 [14]): 9.05 upbm affinity estimate (log intensity, higher = more binding, comparable within an allelic series) | binding signal (SIX6 [15]): 9.08 upbm affinity estimate (log intensity, higher = more binding, comparable within an allelic series) | binding signal (SIX6 [16]): 9.09 upbm affinity estimate (log intensity, higher = more binding, comparable within an allelic series) | binding signal (SIX6 [17]): 9.06 upbm affinity estimate (log intensity, higher = more binding, comparable within an allelic series) | binding signal (SIX6 [18]): 9.06 upbm affinity estimate (log intensity, higher = more binding, comparable within an allelic series) | binding signal (SIX6 [19]): 9.01 upbm affinity estimate (log intensity, higher = more binding, comparable within an allelic series)

CCCTGGCC
binding signal (HOXD13): 9.28 upbm affinity estimate (log intensity, higher = more binding, comparable within an allelic series)

GCGGCCCA
binding signal (SIX6 [7]): 8.92 upbm affinity estimate (log intensity, higher = more binding, comparable within an allelic series) | binding signal (SIX6 [8]): 8.97 upbm affinity estimate (log intensity, higher = more binding, comparable within an allelic series) | binding signal (SIX6 [9]): 8.91 upbm affinity estimate (log intensity, higher = more binding, comparable within an allelic series) | binding signal (SIX6 [10]): 9.19 upbm affinity estimate (log intensity, higher = more binding, comparable within an allelic series) | binding signal (SIX6 [11]): 8.93 upbm affinity estimate (log intensity, higher = more binding, comparable within an allelic series) | binding signal (SIX6 [12]): 8.95 upbm affinity estimate (log intensity, higher = more binding, comparable within an allelic series) | binding signal (SIX6 [13]): 8.94 upbm affinity estimate (log intensity, higher = more binding, comparable within an allelic series) | binding signal (SIX6 [14]): 8.87 upbm affinity estimate (log intensity, higher = more binding, comparable within an allelic series) | binding signal (SIX6 [15]): 8.74 upbm affinity estimate (log intensity, higher = more binding, comparable within an allelic series) | binding signal (SIX6 [16]): 8.92 upbm affinity estimate (log intensity, higher = more binding, comparable within an allelic series) | binding signal (SIX6 [17]): 8.8 upbm affinity estimate (log intensity, higher = more binding, comparable within an allelic series) | binding signal (SIX6 [18]): 8.92 upbm affinity estimate (log intensity, higher = more binding, comparable within an allelic series) | binding signal (SIX6 [19]): 8.91 upbm affinity estimate (log intensity, higher = more binding, comparable within an allelic series)

CAGCGGCC
binding signal (SIX6 [7]): 8.85 upbm affinity estimate (log intensity, higher = more binding, comparable within an allelic series) | binding signal (SIX6 [8]): 8.77 upbm affinity estimate (log intensity, higher = more binding, comparable within an allelic series) | binding signal (SIX6 [9]): 8.79 upbm affinity estimate (log intensity, higher = more binding, comparable within an allelic series) | binding signal (SIX6 [10]): 8.97 upbm affinity estimate (log intensity, higher = more binding, comparable within an allelic series) | binding signal (SIX6 [11]): 8.8 upbm affinity estimate (log intensity, higher = more binding, comparable within an allelic series) | binding signal (SIX6 [12]): 8.83 upbm affinity estimate (log intensity, higher = more binding, comparable within an allelic series) | binding signal (SIX6 [13]): 8.89 upbm affinity estimate (log intensity, higher = more binding, comparable within an allelic series) | binding signal (SIX6 [14]): 8.88 upbm affinity estimate (log intensity, higher = more binding, comparable within an allelic series) | binding signal (SIX6 [15]): 8.81 upbm affinity estimate (log intensity, higher = more binding, comparable within an allelic series) | binding signal (SIX6 [16]): 8.75 upbm affinity estimate (log intensity, higher = more binding, comparable within an allelic series) | binding signal (SIX6 [17]): 8.83 upbm affinity estimate (log intensity, higher = more binding, comparable within an allelic series) | binding signal (SIX6 [18]): 8.8 upbm affinity estimate (log intensity, higher = more binding, comparable within an allelic series) | binding signal (SIX6 [19]): 8.74 upbm affinity estimate (log intensity, higher = more binding, comparable within an allelic series)

CCCCTGCG
binding signal (SIX6 [7]): 8.92 upbm affinity estimate (log intensity, higher = more binding, comparable within an allelic series) | binding signal (SIX6 [8]): 8.67 upbm affinity estimate (log intensity, higher = more binding, comparable within an allelic series) | binding signal (SIX6 [9]): 8.89 upbm affinity estimate (log intensity, higher = more binding, comparable within an allelic series) | binding signal (SIX6 [10]): 8.67 upbm affinity estimate (log intensity, higher = more binding, comparable within an allelic series) | binding signal (SIX6 [11]): 8.87 upbm affinity estimate (log intensity, higher = more binding, comparable within an allelic series) | binding signal (SIX6 [12]): 8.77 upbm affinity estimate (log intensity, higher = more binding, comparable within an allelic series) | binding signal (SIX6 [13]): 8.85 upbm affinity estimate (log intensity, higher = more binding, comparable within an allelic series) | binding signal (SIX6 [14]): 8.87 upbm affinity estimate (log intensity, higher = more binding, comparable within an allelic series) | binding signal (SIX6 [15]): 8.92 upbm affinity estimate (log intensity, higher = more binding, comparable within an allelic series) | binding signal (SIX6 [16]): 8.91 upbm affinity estimate (log intensity, higher = more binding, comparable within an allelic series) | binding signal (SIX6 [17]): 8.9 upbm affinity estimate (log intensity, higher = more binding, comparable within an allelic series) | binding signal (SIX6 [18]): 8.87 upbm affinity estimate (log intensity, higher = more binding, comparable within an allelic series) | binding signal (SIX6 [19]): 8.84 upbm affinity estimate (log intensity, higher = more binding, comparable within an allelic series)

CCCCCCGG
binding signal (HOXD13): 8.78 upbm affinity estimate (log intensity, higher = more binding, comparable within an allelic series)

CGGTGGGC
binding signal (HOXD13): 9.53 upbm affinity estimate (log intensity, higher = more binding, comparable within an allelic series)
